Among all 10,000 compounds or so, about 320 (3.2%) were called active. The list comes from a sample in which actives are over-represented; it also holds similar structures and randomly drawn compounds. Values without a mark were called inactive. Rule as the data show it: active = CPE inhibition mostly above about 9.1% (no sharp cut-off); inactive = mostly below about 7.2%.
Assay: antivirals protecting cells from dengue CPE – CPE readout, HTS (AID 540333)
Settings: Dengue virus CPE inhibition in host cells, at 20 µM; hits give high values
For `CCCCOc1ccc(/C=C/C(=O)OCC(=O)NC(=O)NCC(C)C)cc1OCC`, the CPE inhibition was “inactive”.
For `COc1ccccc1NCc1ccc([N+](=O)[O-])s1`, the CPE inhibition was “inactive”.
Compound `Cc1nn(-c2ccccc2)c(N2CCCC2)c1/C=N/NC(=O)c1cc(-c2ccccc2)nc2ccccc12` has a CPE inhibition of 2.99%.
With `CCN(CC)c1ccc(S(=O)(=O)Nc2cc(Cl)ccc2Cl)cc1NC(=S)NC(=O)C1CCCC1` the CPE inhibition was 26.9% (active).
For `O=C(NCCCN1CCOCC1)c1onc(CSc2ccccn2)c1C(=O)NCCCN1CCOCC1`, the CPE inhibition was “inactive”.
For `COC(=O)C(Oc1ccc2c(-c3ccc(OC)cc3)cc(=O)oc2c1)c1ccccc1` (centres undefined), the CPE inhibition was 0.765%.
In the case of `Cc1ccc(-n2c(SCC(=O)Nc3cccc(S(N)(=O)=O)c3)nc3ccccc32)cc1`, the CPE inhibition is reported as 10.4%.
Work on `O=C1C2C(c3ccccc3)(C(=O)N1c1ccc(Cl)cc1)C2(c1ccccc1)c1ccccc1` (centres undefined) yielded a CPE inhibition of 1.7%.
For `CSc1ccc(/C=C/C(=O)c2ccc(O)cc2)cc1`, the CPE inhibition was “inactive”.
For `CC(C)(C)[C@H]1C=C(C(=O)Nc2ccccc2)O[C@@H](OCCCCO)C1`, the CPE inhibition was “inactive”.
In the case of `CCOC(=O)[C@@H]1[C@H]2COc3ccccc3[C@H]2N2C(=O)N(c3cccc(Cl)c3)C(=O)[C@]12C`, the CPE inhibition is reported as 0.045%.
Work on `Cc1ccc(C(=O)c2cnc3cc4c(cc3c2S(=O)(=O)c2ccccc2)OCCO4)cc1` yielded a CPE inhibition of 6.29%.
For `CCCCNC(=O)CCCCC(=O)N/N=C/c1cccc(Cl)c1`, the CPE inhibition was 0.96%.
In the case of `CC(C)(C)c1nnc(N/N=C/c2ccccc2)n(N)c1=O`, the CPE inhibition is reported as 2.69%.
For `Cc1ccc(CN2CCc3c(OCc4ccc(F)cc4)cccc3C2=O)cc1`, the CPE inhibition was 23.2% (active).
For `CCCCCCCNC(=O)C1(CC2CC(c3cccc(Br)c3)=NO2)CCNCC1` (centres undefined), the CPE inhibition was “inactive”.
`O=C(NC(=S)Nc1cccc(NC(=O)c2ccccc2)c1)c1cccc([N+](=O)[O-])c1` gave a CPE inhibition of 0.91%.
With `CNC(=O)/C(C#N)=C/c1c(N(Cc2ccccc2)Cc2ccccc2)nc2ccccn2c1=O` the CPE inhibition was 14.1% (active).
Compound `CCCCNC(=O)c1onc(CSc2ccccn2)c1C(=O)NCCCC` has a CPE inhibition of 1.85%.
In the case of `CC(C)c1nc(C#N)c(N2CCOCC2)o1`, the CPE inhibition is reported as “inactive”.
In the case of `CSc1ccc(/C=C(\C#N)C(=O)NC2CCCCC2C)cc1` (centres undefined), the CPE inhibition is reported as 18.5% (active).
In the case of `O=C(OCC(=O)N1CCCCC1)c1cc(NS(=O)(=O)c2ccc(Cl)c([N+](=O)[O-])c2)ccc1O`, the CPE inhibition is reported as 0.48%.
With `CCNc1ccc(C(=O)OCC(=O)NCc2ccc(C)cc2)cc1[N+](=O)[O-]` the CPE inhibition was 0.91%.
For `CC(C)(C)c1ccc(-c2ccc3c(c2)S(=O)(=O)c2ccccc2C3=O)cc1`, the CPE inhibition was 2.16%.

— PubChem BioAssay AID540333 (Southern Research Specialized Biocontainment Screening …, 2011)
